Reference: article PMC10163288
Only a sample is shown. How many sequences the whole screen found active is unknown.

B1: il10ra_site1_normal_mot_HHH_b2_01397_000000078_0001_23_39_H_._HHH_b2_08075_0001_0000300026_0000002_0_af2pred_0001 (protein)
chain: SSSSDERVKLTLRFAEALAKHGDRRAVELLLRAARQLAERDGDEELEELIEEVEERVRELLSSSS
B2: il10ra_site1_normal_mot_HHH_b1_05357_000000034_0001_23_39_H_._HHH_b1_03625_af2_0001_0000700020_0000001_0 (protein)
chain: SSSSSDEKEVTHILIQAYAAANHGNPEEAEELLKEAKEIAEEINNERLKLSIEKVEEILRSSSSS
B3: il10ra_site1_sap_13_mot_HHH_b2_00943_af2_000000149_0001_1_17_H_._HHH_b1_02941_af2_0001_0000200003_0000001_0_0001 (protein)
chain: SSSSDVSREAYELSRRAAELHSEGNPEEARELLEEAEELLREAGDRVILHNVEYVLELLNSSSSS
B4: il10ra_site1_sap_14_mot_HHH_eva_0266_af2_000000000_0001_3_18_H_._HHH_b1_03321_0001_0000100001_0000001_0_0001 (protein)
chain: SSSSYEELKKLIERITRALREGNREEAQELIERVEELAEERNDWSARFVARVLQEALEANSSSSS
B5: il10ra_site1_normal_mot_HHH_b2_00475_000000107_0001_44_57_H_._HHH_b2_03520_0001_0000600038_0000001_0 (protein)
chain: SSSSDEEEVSHLLFRALELLFRGDKEEAEELVEEAKEIAEESNDPELQRYVEIAEHFVKAHSSSS
B6: il10ra_site1_normal_mot_HHH_b2_08186_000000021_0001_43_56_H_._HHH_b1_00125_0001_0000100002_0000001_0 (protein)
chain: SSSSSSDLEEEIEELLEELKQISDPERFAEVARRVLRLIYELGDEELLQELWEILKRLSSSSSSS
B7: il10ra_site1_normal_mot_HHH_b1_05670_000000169_0001_1_19_H_._HHH_b2_02857_0001_0000400035_0000001_1 (protein)
chain: SSSSDEDYRRAKELIELIVELLREGNPEEAKKVLEELRELAEENNNPVLEWSVRLLEEDINSSSS
B8: il10ra_site1_sap_27_mot_HHH_b1_05870_000000031_0001_1_20_H_._HHH_b2_06019_af2_0001_0000100004_0000001_0_0001 (protein)
chain: SSSSSDIEELLREAEELAEEGDPEEAARLLLEALKLIYERQDKELLQELWEVVRRVAEISSSSSS
B9: il10ra_site1_sap_19_mot_HHH_b2_03220_af2_000000223_0001_23_40_H_._HHH_b1_07213_0001_0000100001_0000001_0_0001 (protein)
chain: SSSSDEEQEELLRLLRKLVELLLRGDKEEAERLARELLELAEELNDEKVVHVVEDLEKTVSSSSS
B10: il10ra_site1_sap_24_mot_HHH_b2_00475_000000107_0001_44_57_H_._HHH_b1_04576_0001_0000500027_0000001_0_0001 (protein)
chain: DLLELAFELQRRQGTPPEDVIRALLYLAHAANDPERVELLEEVLKLLEDGDPERAEELLKEASKR
B11: il10ra_site1_sap_20_mot_HHH_b1_07100_000000193_0001_1_18_H_._HHH_b2_05849_0001_0000400035_0000001_0_0001_af2pred_0001 (protein)
chain: SSSSSERLELTIKFIEFLLEQGDPEAAKRLARAAAQIAKKDGDEELLRRIEELLEEAEELLSSSS
B12: il10ra_site1_normal_mot_1cde5897893f3d1588f92be3b001cdf2_0001_af2_000000130_0001_54_65_H_._HHH_b2_05871_0001_0000300015_0000001_1_af2pred_0001 (protein)
chain: SSSSSDEEVEERVEELLERLHHVDPKEAAQLLHEAARLAAELDNPELLELVFEAAEEVISSSSSS
B13: il10ra_site1_sap_30_mot_HHH_b1_02809_af2_000000277_0001_40_57_H_._HHH_b1_05733_0001_0000200016_0000002_0_0001 (protein)
chain: SSSSSEASRRIYELLRRIVELHHEGNPEEARELIEEAKELAEEAGDRVLLWVIEWLERLVNSSSS
B14: il10ra_site1_sap_21_mot_HHH_b1_04771_000000013_0001_40_56_H_._HHH_b1_05247_0001_0000500023_0000001_0_0001 (protein)
chain: SSSSDQEEELVRAAIRLIEQLIKNGNPEAARMILWAAEKLAKEINNPELLEELEELKELLNSSSS
B15: il10ra_site1_normal_mot_a6c796b944619e241e020fd597ddb6da_0001_af2_000000092_0001_15_31_H_._HHH_b2_01778_af2_0001_0000100002_0000002_0_af2pred_0001 (protein)
chain: SSSSSSSEEEQEVHALIFFARISDNEDAAKISLELAKKIAEEINNEELREEIEELEKELSSSSSS
B16: il10ra_site1_normal_mot_HHH_b2_01705_af2_000000069_0001_44_57_H_._HHH_b1_04218_af2_0001_0000400020_0000001_0 (protein)
chain: SSSSSSDSEELLEEAEELLKEIKDPEERTEVYRKFAEELVELGDREAIERLSELFIRASSSSSSS
B17: il10ra_site1_sap_19_mot_HHH_b1_00992_000000182_0001_23_40_H_._HHH_b1_02574_0001_0000200023_0000001_0_0001 (protein)
chain: SSSSDEEEELVRAALRLAEQAYENGDPEAAKRLLWAAEFLAREIGDEELEELVERVEEKISSSSS
B18: il10ra_site1_sap_24_mot_HHH_b1_02665_000000293_0001_1_18_H_._HHH_b2_00244_0001_0000100001_0000001_0_0001_af2pred_0001 (protein)
chain: SSSSDSRELIRLLRRALELLNDGNPEEAEKLLERAQEIAEEANSLNLRVVIEFVLEQVEQHSSSS
B19: il10ra_site1_normal_mot_HHH_b2_08265_af2_000000206_0001_22_38_H_._HHH_b2_05887_0001_0000200025_0000002_0 (protein)
chain: SSSSSDEEEVEELTREIERLLEEGDLEEAARLIQELLRVAYENKDQEAIQLAWELAQLAKSSSSS
B20: il10ra_site1_normal_mot_HHH_b2_08186_000000021_0001_43_56_H_._HHH_b1_08707_0001_0000400035_0000001_0 (protein)
chain: SSSSSDIEELLEEAERLAEEGNPEEALRLLQEALRLIFENQDEELLQELWEVLRLVARLSSSSSS
B21: il10ra_site1_sap_8_mot_HHH_b1_06348_000000162_0001_1_15_H_._HHH_b1_06922_0001_0000100010_0000001_0_0001_af2pred_0001 (protein)
chain: SSSSSEAEKALRWFLRAVEELLKRGNPEAAKLALRDARFAAKFLNDEEIEERLEELEKLLDSSSS
B22: il10ra_site1_sap_18_mot_HHH_b1_04818_af2_000000063_0001_42_55_H_._HHH_b1_04225_af2_0002_0000100001_0000002_0_0001 (protein)
chain: SSSSDETEEVAELMREAVELDHNGDKEEAERVAREALELAEQLNNDVLRIQAEYLEKLIGSSSSS
B23: il10ra_site1_sap_17_mot_HHH_b2_03328_af2_000000127_0001_1_19_H_._HHH_b1_04993_0001_0000100008_0000001_0_0001 (protein)
chain: SSSSSIRERIIRLLYRALRLAAEGNPEEAERLIEEAHELAEELGDPELERYIRILLHFVRSSSSS
B24: il10ra_site1_sap_16_mot_HHH_b2_04251_af2_000000037_0001_42_56_H_._HHH_b1_07004_0001_0000200017_0000001_0_0001 (protein)
chain: SSSSDVRERAARVAIEVLRIAFQQSDPEALRAVWELFRRIIEEGDPELLEELEQLLEELRSSSSS

target: il10ra, Q13651; assay: yeast display titration
Sequence (Q13651 whole entry): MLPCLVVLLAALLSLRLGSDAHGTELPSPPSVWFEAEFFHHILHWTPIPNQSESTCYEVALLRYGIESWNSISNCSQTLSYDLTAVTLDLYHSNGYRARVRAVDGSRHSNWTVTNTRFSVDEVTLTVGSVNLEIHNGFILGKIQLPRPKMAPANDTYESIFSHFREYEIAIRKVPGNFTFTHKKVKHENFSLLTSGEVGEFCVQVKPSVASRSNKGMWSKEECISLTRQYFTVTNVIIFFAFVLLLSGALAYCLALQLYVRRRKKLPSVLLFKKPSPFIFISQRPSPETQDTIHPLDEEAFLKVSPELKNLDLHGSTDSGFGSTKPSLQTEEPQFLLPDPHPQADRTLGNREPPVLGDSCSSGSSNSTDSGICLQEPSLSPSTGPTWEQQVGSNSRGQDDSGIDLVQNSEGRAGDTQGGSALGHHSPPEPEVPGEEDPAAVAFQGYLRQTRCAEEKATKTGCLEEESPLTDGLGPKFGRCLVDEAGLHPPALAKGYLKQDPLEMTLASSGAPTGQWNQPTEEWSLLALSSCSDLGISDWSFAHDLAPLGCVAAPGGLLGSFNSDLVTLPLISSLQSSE

Apparent Kd, inactive:
B1 no binding seen
B2 no binding seen
B3 no binding seen
B4 no binding seen
B5 no binding seen
B6 no binding seen
B7 no binding seen
B8 no binding seen
B9 no binding seen
B10 no binding seen
B11 no binding seen
B12 no binding seen
B13 no binding seen
B14 no binding seen
B15 no binding seen
B16 no binding seen
B17 no binding seen
B18 no binding seen
B19 no binding seen
B20 no binding seen
B21 no binding seen
B22 no binding seen
B23 no binding seen
B24 no binding seen
